MPTP block = blocks calcium-induced mitochondrial swelling; isolated mouse mitochondria, Ca2+ swelling absorbance, 30 min; inhibition, % at 10 µM; hit rate 1.4% among 360,000;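 active = inhibition of 50% or more, scaled per plate between neutral and stimulator controls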
CSC inhib = blocks cancer stem cells | cancer stem cell-like cells viability, luminescence | inhibition, % at 7.5 µM | hit rate 1.1% among 300,000 | AID 2717; in the data active = inhibition above about 75%; inconclusive = no clear call, values can overlap the other calls; tested in HMLE shEcad cells
Calb FLC = C. albicans growth modulation with fluconazole; C. albicans CaCi-2 (fluconazole-resistant clinical isolate) + fluconazole, Alamar Blue growth, 48 h; growth inhibition, % (concentration not given with the values); hit rate 0.57% among 300,000; AID 1979;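 active = growth inhibition above about 58% in most replicates, limit read from the data, passing the limit was not always enough; inconclusive = exactly half the replicates above a set limit; inactive = most replicates below a set limit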;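 note: all wells also contain fluconazole at 8 µg/ml as a sub-toxic cotreatment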
Beta cell apopt = blocks beta cell apoptosis. AID 435005. hit rate 0.8% among 300,000. INS-1E cytokine-induced death, ATP luminescence, 48 h; percent of positive-control rescue, neutral wells zero. protection from apoptosis, % (no concentration beside the values);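 active = Every replicate reaches about 75%, or at least half do and their mean reaches it too, limit read from the data; inconclusive = At least half of replicates reach the limit but their mean does not; inactive = Under half of replicates reach the limit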;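 note: higher means more ATP so stronger rescue from cytokine killing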
Mdm2 MdmX PPI = human Mdm2/MdmX binding inhibition; AID 485346; SaOS-2 split-luciferase Mdm2/MdmX complementation, luminescence; inhibition, % at 8 µM; hit rate 3% among 330,000;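 active = inhibition of at least 50% at 8 µM in the primary screen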
Target sequence (O15151 whole entry, looked up): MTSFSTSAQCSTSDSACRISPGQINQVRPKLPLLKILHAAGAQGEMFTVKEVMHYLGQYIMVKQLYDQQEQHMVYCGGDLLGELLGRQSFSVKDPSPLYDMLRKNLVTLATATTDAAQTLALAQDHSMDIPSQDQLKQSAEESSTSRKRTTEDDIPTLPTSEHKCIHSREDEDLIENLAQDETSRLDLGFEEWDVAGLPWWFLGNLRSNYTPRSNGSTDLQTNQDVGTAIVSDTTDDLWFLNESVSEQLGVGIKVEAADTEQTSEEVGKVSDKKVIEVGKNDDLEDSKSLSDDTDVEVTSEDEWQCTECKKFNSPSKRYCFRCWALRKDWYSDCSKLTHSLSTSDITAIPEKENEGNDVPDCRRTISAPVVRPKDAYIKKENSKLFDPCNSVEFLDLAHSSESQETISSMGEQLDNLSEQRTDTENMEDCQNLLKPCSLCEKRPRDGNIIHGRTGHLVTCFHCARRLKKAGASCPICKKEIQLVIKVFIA
Target sequence (Q00987 whole entry, looked up): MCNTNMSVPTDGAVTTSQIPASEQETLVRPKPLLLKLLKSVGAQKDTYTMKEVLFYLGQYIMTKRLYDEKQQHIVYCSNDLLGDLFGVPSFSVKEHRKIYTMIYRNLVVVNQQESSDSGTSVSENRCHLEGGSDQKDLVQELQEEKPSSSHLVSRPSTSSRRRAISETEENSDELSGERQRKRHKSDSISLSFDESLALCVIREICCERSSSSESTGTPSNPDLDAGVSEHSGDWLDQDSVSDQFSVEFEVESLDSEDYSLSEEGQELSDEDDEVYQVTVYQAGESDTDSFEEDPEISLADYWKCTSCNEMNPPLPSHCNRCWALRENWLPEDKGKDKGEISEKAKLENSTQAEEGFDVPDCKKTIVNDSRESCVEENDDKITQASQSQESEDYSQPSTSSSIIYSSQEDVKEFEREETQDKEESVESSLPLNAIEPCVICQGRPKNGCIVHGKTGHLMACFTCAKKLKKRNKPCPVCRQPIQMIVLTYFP
MPTP counter = Rhodamine 123 counter-screen of mitochondrial pore hits; shares compounds with MPTP block; AID 624504; inhibition, % at 10 µM; hit rate 78% among 5,000; isolated mitochondria, membrane potential, Rhodamine 123 fluorescence; in the data active = inhibition above about 22%
MPTP swell DR = dose response confirmation of mitochondrial permeability transition pore inhibitors | shares compounds with MPTP block | isolated mitochondria swelling, absorbance | IC50, µM | hit rate 58% among 780 | AID 651561; in the data active = IC50 below about 20 µM
MPTP cs DR = MPTP inhibitor counter-screen activity, dose response. shares compounds with MPTP block. isolated mitochondria counterscreen, fluorescence read-out. IC50, µM. hit rate 49% among 780. AID 651564; in the data active = IC50 below about 80 µM
Each line names hits and unclear results; the compound was inactive in the other large screens (follow-up assays come after a bar, where shown). The list is not random: actives were taken first. Their share in the collection is about 4.8%.

Cc1ccc(NC(=S)NC(NC(=O)c2ccccc2C)C(Cl)(Cl)Cl)c(C)c1 (stereo not given)	MPTP block 92.8 | MPTP counter 81.9
CC(=O)Nc1cccc(-c2ccnc3c2CC(C)(C(=O)Nc2ccc(C(C)C)cc2)O3)c1 (stereo not given)	none (no result: CSC inhib, Calb FLC, Beta cell apopt, Mdm2 MdmX PPI)
COc1ccc(CC(=O)Nc2ccc(OC)nc2)cc1	none
Cc1cccc(-n2c(SCC(=O)Nc3ncc(Cl)cc3Cl)nc3ccccc32)c1	none (no result: Mdm2 MdmX PPI)
COc1ccccc1OCCNC(=O)Nc1ccc(Br)cc1	MPTP block 85 | MPTP counter 82
CC1(C)C2CC=C(/C=N/NC(=O)c3ccccc3O)C1C2 (stereo not given)	MPTP block 50, Calb FLC inconclusive | MPTP counter 71
O=C(O)c1ccccc1NC(=O)C(c1ccccc1)c1ccccc1	none (no result: Beta cell apopt)
O=c1[nH]nc(SCc2nnc(-c3cccc(Cl)c3)o2)n1C1CCCCC1	MPTP block 73 | MPTP counter 33
O=C(CSc1nc(-c2ccccc2Cl)ns1)Nc1ccc2c(c1)OCO2	MPTP block 87.0 (no result: Beta cell apopt) | MPTP counter 80.0
COc1ccc(-c2nc3c4ccccc4ccn3c2Cc2ccsc2)cc1OC	none (no result: CSC inhib, Calb FLC, Beta cell apopt, Mdm2 MdmX PPI)
OCc1nc2ccccc2n1Cc1ccc(Cl)cc1	none
O=C(O)c1ccc(-c2nc(-c3ccccc3)cs2)cc1	Calb FLC inconclusive
CCN(CC)CC#CCC(C)(c1ccccc1)c1ccccc1	MPTP block 59 | MPTP counter inactive | MPTP swell DR inactive | MPTP cs DR 28
Cc1nc2ccccc2n1Cc1ccc(Cl)cc1	MPTP block 94 (no result: Calb FLC) | MPTP counter 96
CC(C)C1Cc2[nH]c(=S)[nH]c(=O)c2C(c2ccc(F)cc2)O1 (stereo not given)	none (no result: CSC inhib, Calb FLC, Beta cell apopt, Mdm2 MdmX PPI)
O=C(Nc1ccc(Cl)c(Cl)c1)Nc1ccccc1O	MPTP block 98, CSC inhib 93 | MPTP counter 64
Cc1cccc(OCC(=O)Nc2nc3ccc([N+](=O)[O-])cc3s2)c1	MPTP block 67, Calb FLC inconclusive | MPTP counter 87
CCOc1ccc2nc(S(=O)(=O)NC(=O)C3(C)CCN3C(=O)CCc3cccs3)sc2c1 (stereo not given)	none (no result: CSC inhib, Calb FLC, Beta cell apopt, Mdm2 MdmX PPI)
COc1cc(C)c(NC(=S)Nc2ccc(C)c(Cl)c2)cc1OC	MPTP block 60.9 | MPTP counter 76.8
CC(C)N(C)c1ncnc2c1ncn2[C@H]1CN(Cc2ccc(Cl)cc2)C[C@@H](CO)O1	none (no result: CSC inhib, Calb FLC, Beta cell apopt, Mdm2 MdmX PPI)
CC(C)(C)C(=O)Cn1c(=N)n(Cc2ccccc2)c2ccccc21	none
Cn1nc(C(F)(F)F)c(-c2ccc(F)cc2)c1NC(=O)Nc1ccc(F)cc1	MPTP block 73.8 | MPTP counter 89.0
CCC1CCCCN1C(=O)c1cc(COc2ccc3ncccc3c2)on1 (stereo not given)	MPTP block 104, Beta cell apopt 113 | MPTP counter 81
Cc1ccc(OCC(O)Cn2c(=N)n(CCN3CCOCC3)c3ccccc32)cc1 (stereo not given)	MPTP block 52 | MPTP counter inactive | MPTP swell DR inactive | MPTP cs DR inactive
CC(=O)c1ccc(NC(=S)NC(C)c2ccc(Cl)cc2Cl)cc1 (stereo not given)	MPTP block 95, Beta cell apopt inconclusive | MPTP counter 69
Cc1nc2ccc(C(=O)N3c4ccccc4N=C(c4ccc(C(F)(F)F)cc4)C3C(=O)NC(C)(C)C)cc2[nH]1 (stereo not given)	none (no result: CSC inhib, Calb FLC, Beta cell apopt, Mdm2 MdmX PPI)
CN(Cc1ccccc1)C(=O)c1csc([C@@H]2O[C@H](CO)[C@H](O)[C@H](O)[C@H]2O)n1	none (no result: CSC inhib, Calb FLC, Beta cell apopt, Mdm2 MdmX PPI)
CCC(C)c1ccc(NC(=S)NCc2cccs2)cc1 (stereo not given)	MPTP block 97 | MPTP counter 85
CSc1nc2ccc(NS(=O)(=O)c3ccccc3F)cc2s1	none
CCOC(=O)Cc1csc(NC(=O)Nc2ccc(OC(F)(F)F)cc2)n1	MPTP block 84.0 | MPTP counter 68.1
O=C(NCc1ccccc1Cl)[C@H]1CCCN1C(=O)[C@H]1CCCN1C(=O)c1cccc2ccccc12	none (no result: CSC inhib, Calb FLC, Beta cell apopt, Mdm2 MdmX PPI)
CC(C)c1ccc(N(CC(=O)NC2CCCC2)C(=O)CCC(=O)Nc2ccccn2)cc1	none
COc1ccccc1CNc1nc(NCc2ccccc2)nc2ccsc12	MPTP block 74 (no result: CSC inhib, Calb FLC, Beta cell apopt, Mdm2 MdmX PPI) | MPTP counter 95
S=C(NCC1CCCO1)Nc1ccc(Cl)c(Cl)c1 (stereo not given)	MPTP block 60 | MPTP counter 87
S=C(NCc1ccccc1)NCc1cccc(CNC(=S)NCc2ccccc2)c1	MPTP block 84 | MPTP counter 78
Oc1ccc(C[C@H]2CNCCN2CCc2cccc3ccccc23)cc1	MPTP block 75.6 | MPTP counter inactive | MPTP swell DR 4.75 | MPTP cs DR inactive
N#Cc1ccc(-c2nc3ccc(Cl)cn3c2Cc2ccccc2)cc1	none (no result: CSC inhib, Calb FLC, Beta cell apopt, Mdm2 MdmX PPI)
O=C(CCCN1C(=O)/C(=C\c2cccs2)SC1=S)NNC(=O)c1ccncc1	none
O=C(CN1CCCC1c1cccs1)N1CCN(S(=O)(=O)c2ccccc2)CC1 (stereo not given)	none (no result: CSC inhib, Calb FLC, Beta cell apopt)
C=CCN=c1scc(-c2ccc3c(c2)NC(=O)CO3)n1/N=C(\C)c1ccccn1	MPTP block 94.9 (no result: CSC inhib, Calb FLC, Beta cell apopt, Mdm2 MdmX PPI) | MPTP counter 62.2
O=C(CSC1=NCCS1)Nc1ccnc2ccccc12	MPTP block 68.2, Beta cell apopt 104.4 | MPTP counter 73.8
CCOC(=O)N(CC)OC(=O)Nc1ccc(Cl)cc1	MPTP block 57.4 | MPTP counter 63.4
Cc1cccc2sc(N(CCN(C)C)C(=O)C3CCN(S(=O)(=O)c4cccs4)CC3)nc12	MPTP block 72.1 (no result: CSC inhib) | MPTP counter inactive | MPTP swell DR inactive | MPTP cs DR inactive
CCCCn1nnnc1C1(C)CCC(=O)N1CCc1ccc(OC)c(OC)c1 (stereo not given)	none (no result: CSC inhib, Calb FLC, Beta cell apopt, Mdm2 MdmX PPI)
CCCN(Cc1ccccc1)C(=S)Nc1cccc(C(F)(F)F)c1	MPTP block 60 | MPTP counter 63
CCCNC(=O)C1(C)CCN(C(=O)c2ccc3c(c2)CCO3)C1 (stereo not given)	none (no result: CSC inhib, Calb FLC, Beta cell apopt, Mdm2 MdmX PPI)
O=C1NCCc2onc(-c3ccc(Br)cc3)c21	none (no result: CSC inhib, Calb FLC, Beta cell apopt, Mdm2 MdmX PPI)
Cc1cccc(C)c1NC(=O)C1(C)CCC(=O)N1c1cc(C(C)(C)C)nn1C (stereo not given)	none (no result: CSC inhib, Calb FLC, Beta cell apopt, Mdm2 MdmX PPI)
COc1ccc(-c2csc3nc(-c4cccnc4)nc(N4CCC(C(N)=O)CC4)c23)cc1OC	none
NS(=O)(=O)c1ccc(NC(=O)Nc2ccc(Cl)cc2)cc1	MPTP block 77 | MPTP counter 85
CC(C)(C)c1ccc(CNc2ccc([N+](=O)[O-])cn2)cc1	MPTP block 56 (no result: Mdm2 MdmX PPI) | MPTP counter 75
CC1CC1C(=O)OCC(=O)Nc1cccc([N+](=O)[O-])c1 (stereo not given)	none
CCOC(=O)c1cccc(OCC(O)CNCCOc2ccccc2F)c1 (stereo not given)	MPTP block 74.0 | MPTP counter inactive | MPTP swell DR 8.88 | MPTP cs DR inactive

Compound activity: PubChem BioAssay, several laboratories
